Assay [1] is described as follows: NCI Yeast Anticancer Drug Screen. Data for the rad50 strain (AID 155).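 Also: 0% = growth of vehicle-only cultures of the same strain.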 Particulars: S. cerevisiae rad50 strain growth inhibition, active compounds read high. The gist of the method: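 Vehicle-treated cultures provide the reference for the growth inhibition reported for compound-exposed, repair-deficient yeast.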
The nature of assay [2]: NCI Yeast Anticancer Drug Screen. Data for the mec2-1 strain (AID 157). Particulars: S. cerevisiae mec2-1 strain, active compounds read high. The gist of the method:
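Each compound was tested on mec2-1 yeast, a strain altered in DNA damage repair or cell cycle control. Growth inhibition is reported relative to vehicle.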

Assay [3] can be described thus: NCI Yeast Anticancer Drug Screen. Data for the sgs1 mgt1 strain (AID 161).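 Also: 0% = growth of cultures given vehicle only.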 Particulars: S. cerevisiae sgs1 mgt1 strain, active compounds read high. The gist of the method:
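Test agents were incubated with a DNA-repair-mutant yeast strain. Growth was then read and compared against vehicle-treated controls.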

The nature of assay [4]: NCI Yeast Anticancer Drug Screen. Data for the cln2 rad14 strain (AID 165).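 Also: 0% = growth equal to vehicle treated cultures.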 Particulars: S. cerevisiae cln2 rad14 strain, active compounds read high. Summed up:
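Test compounds were added to cln2 rad14 yeast cultures; inhibition of growth was then determined by comparison with vehicle treatment.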

Assay [5] can be described thus: NCI Yeast Anticancer Drug Screen. Data for the bub3 strain (AID 167). Conditions: S. cerevisiae bub3 mutant strain, active compounds read high. The gist of the method: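 Mutant yeast screening strain plus compound; vehicle-treated cultures serve as the 0% inhibition reference.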
Assay [6] can be described thus: NCI Yeast Anticancer Drug Screen. Data for the mlh1 rad18 strain (AID 175). Conditions: S. cerevisiae mlh1 rad18 strain growth inhibition, active compounds read high. The gist of the method: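 Inhibition values reflect reduced growth of mutant yeast versus vehicle-treated controls following compound exposure; the mutations affect DNA damage repair.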
Setting [7] is: at 5.0 µM (retest, dose inferred, filed as 0.5).
The mark [8] stands for this setting: at 50.0 µM (retest, dose inferred, filed as 5.0).

The record followed here is PubChem BioAssay (NCI).

The panel holds about 79,000 compounds, 15% with a hit somewhere; the sample as a whole holds those more often. Values without a mark were called inactive. The source made the active and inactive calls. Rule as the data show it: active = growth inhibition above about 70%; inactive = the rest.

As for `O=C(/C=C/C(=O)c1ccc(O)cc1)c1ccccc1`, the growth inhibition in assay [1] (setting [7]) is -1%; in assay [1] (setting [8]) it was 89% (active); in assay [1] (at 50.0 µM), 12.4%; in assay [2] (setting [7]) it was -1%; in assay [2] (setting [8]), 85% (active); in assay [2] (at 50.0 µM), 26.6%. For the same compound, the growth inhibition was -3% in assay [3] (setting [7]); 82% (active) in assay [3] (setting [8]); 30.8% in assay [3] (at 50.0 µM); 3% in assay [4] (setting [7]); 90% (active) in assay [4] (setting [8]); 24.6% in assay [4] (at 50.0 µM). Also, the growth inhibition in assay [5] (setting [7]) was -6%; in assay [5] (setting [8]) it was 87% (active); in assay [5] (at 50.0 µM), 38.6%; in assay [6] (setting [7]), -1%; in assay [6] (setting [8]), 94% (active); in assay [6] (at 50.0 µM) it was 24.7%.

Take `CCOC(=O)/C=C/c1ccc([N+](=O)[O-])o1`: the growth inhibition in assay [1] (setting [7]) was 18%; in assay [1] (setting [8]), 91% (active); in assay [1] (at 50.0 µM), 73.2% (active); in assay [2] (setting [7]), 3%; in assay [2] (setting [8]) it was 72% (active); in assay [2] (at 50.0 µM), 31.4%. In addition, the growth inhibition in assay [3] (setting [7]) was 21%; in assay [3] (setting [8]), 93% (active); in assay [3] (at 50.0 µM) it was 91.5% (active); in assay [4] (setting [7]), 4%; in assay [4] (setting [8]), 58%; in assay [4] (at 50.0 µM) it was 34.5%. Further, the growth inhibition is 11% in assay [5] (setting [7]); 82% (active) in assay [5] (setting [8]); 27.1% in assay [5] (at 50.0 µM); 28% in assay [6] (setting [7]); 93% (active) in assay [6] (setting [8]); 85.5% (active) in assay [6] (at 50.0 µM).

For `C/C=C/CC(C/C=C/C)C1CC[N-]CC1.C/C=C/CC(C/C=C/C)C1CC[N-]CC1.[Cl][Pt+2]([Cl])([Cl])[Cl]`, the growth inhibition is 8% in assay [1] (setting [7]); 88% (active) in assay [1] (setting [8]); 97.3% (active) in assay [1] (at 50.0 µM); -62% in assay [2] (setting [7]); 78% (active) in assay [2] (setting [8]); 98.8% (active) in assay [2] (at 50.0 µM). Also, the growth inhibition in assay [3] (setting [7]) was 3%; in assay [3] (setting [8]) it was 91% (active); in assay [3] (at 50.0 µM) it was 98.8% (active); in assay [4] (setting [7]), 4%; in assay [4] (setting [8]), 58%; in assay [4] (at 50.0 µM), 97.7% (active). Also, the growth inhibition is -3% in assay [5] (setting [7]); 85% (active) in assay [5] (setting [8]); 98% (active) in assay [5] (at 50.0 µM); 7% in assay [6] (setting [7]); 88% (active) in assay [6] (setting [8]); 98.6% (active) in assay [6] (at 50.0 µM).

Take `O=S(=O)(O)SCCNCCCCCC1CCCCC1`: the growth inhibition was 20% in assay [1] (setting [7]); 87% (active) in assay [1] (setting [8]); 15.3% in assay [1] (at 50.0 µM); 27% in assay [2] (setting [7]); 94% (active) in assay [2] (setting [8]); 22.5% in assay [2] (at 50.0 µM). Further, the growth inhibition in assay [3] (setting [7]) is 19%; in assay [3] (setting [8]) it was 83% (active); in assay [3] (at 50.0 µM), 65.5%; in assay [4] (setting [7]), 32%; in assay [4] (setting [8]), 71% (active); in assay [4] (at 50.0 µM) it was 18.6%. In addition, the growth inhibition is 17% in assay [5] (setting [7]); 95% (active) in assay [5] (setting [8]); 52.2% in assay [5] (at 50.0 µM); 34% in assay [6] (setting [7]); 93% (active) in assay [6] (setting [8]); 30.6% in assay [6] (at 50.0 µM).

With `Oc1ccc2ccc3ccccc3c2c1`, the growth inhibition in assay [1] (setting [7]) was 5%; in assay [1] (setting [8]), 99% (active); in assay [1] (at 50.0 µM) it was 99.5% (active); in assay [2] (setting [7]) it was 2%; in assay [2] (setting [8]), 99% (active); in assay [2] (at 50.0 µM) it was 99.5% (active). The growth inhibition in assay [3] (setting [7]) was 5%; in assay [3] (setting [8]), 99% (active); in assay [3] (at 50.0 µM) it was 99.5% (active); in assay [4] (setting [7]), -3%; in assay [4] (setting [8]), 99% (active); in assay [4] (at 50.0 µM), 99.5% (active). Moreover, the growth inhibition is -3% in assay [5] (setting [7]); 98% (active) in assay [5] (setting [8]); 99.5% (active) in assay [5] (at 50.0 µM); 2% in assay [6] (setting [7]); 99% (active) in assay [6] (setting [8]); 99.5% (active) in assay [6] (at 50.0 µM).

As for `CC(=O)c1c(C)n(C)c2c1nnc1ccccc12`, the growth inhibition is 53% in assay [1] (setting [7]); 81% (active) in assay [1] (setting [8]); 92.3% (active) in assay [1] (at 50.0 µM); 17% in assay [2] (setting [7]); 50% in assay [2] (setting [8]); 36.9% in assay [2] (at 50.0 µM). Also, the growth inhibition in assay [3] (setting [7]) was 6%; in assay [3] (setting [8]) it was -2%; in assay [3] (at 50.0 µM), 22%; in assay [4] (setting [7]), 9%; in assay [4] (setting [8]) it was 31%; in assay [4] (at 50.0 µM), 59.4%. Moreover, the growth inhibition was 11% in assay [5] (setting [7]); 48% in assay [5] (setting [8]); 27.1% in assay [5] (at 50.0 µM); 19% in assay [6] (setting [7]); 56% in assay [6] (setting [8]); 68.4% in assay [6] (at 50.0 µM).
